# Test results as given in PubChem BioAssay (NCATS).
# Results filed as inconclusive are left out. Where a call stands in place of a potency, no number is given. Activity calls are given as the source filed them. The call rests on the fitted dose curve; in most records, active means well fitted curve in the direction sought with a large enough effect; inconclusive means small, poorly fitted or top-dose-only effect, or another doubt; inactive means no such curve, though single readings can be large or run the other way.
# Target: Nuclear receptor subfamily 1 group I member 3 (Homo sapiens) (UniProt Q14994)
# Sequence (Q14994 whole entry, looked up): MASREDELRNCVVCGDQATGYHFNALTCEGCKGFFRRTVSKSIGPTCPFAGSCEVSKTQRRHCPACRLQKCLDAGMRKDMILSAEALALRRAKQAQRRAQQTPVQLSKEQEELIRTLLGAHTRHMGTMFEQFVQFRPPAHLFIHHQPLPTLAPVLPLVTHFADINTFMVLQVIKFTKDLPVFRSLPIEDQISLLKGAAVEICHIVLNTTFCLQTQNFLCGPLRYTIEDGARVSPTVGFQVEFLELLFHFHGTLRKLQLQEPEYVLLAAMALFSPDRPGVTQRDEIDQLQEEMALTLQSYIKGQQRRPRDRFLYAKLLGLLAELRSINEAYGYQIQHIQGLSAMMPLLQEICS
# Experiment: Primary qHTS for antagonist of constitutive androstane receptor (CAR) against the NCATS DSHEA and TCM libraries (AID 1794836);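 further: HepG2 cells stably expressing hCAR with CYP2B6 luciferase reporter stimulated by CITCO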
# Settings: CAR reporter cell assay, antagonist mode, luciferase; series mostly up to 40 µM
# Source text: Assay Development and Screening Technology Laboratory (ADST)
# National Center for Advancing Translational Sciences (NCATS), Rockville, MD
# National Institute of Health (NIH), Bethesda, Maryland
# Dietary Supplements and Natural Products have minor oversight of their safety and efficacy. We assembled a collection of Dietary Supplements and Natural Products (DSNP) as well as Traditional Chinese Medicinal (TCM) Plant extracts, which were screened against an in vitro panel of assays, including a liver cytochrome p450 enzyme panel, CAR/PXR signaling pathways, and P-gp transporter assays, to assess their activity. This pipeline facilitated the interrogation of Natural Product-Drug Interaction (NaPDI) through prominent metabolizing pathways. In addition, we compared the activity profiles of the DSNP/TCM substances with those of an approved drug collection. Many of the approved drugs have well-annotated mechanisms of action (MOA) while the MOAs for most of the DSNP and TCM samples remain unknown. Based on the premise that compounds with similar activity profiles tend to share similar targets or MOA, we clustered the library activity profiles to identify overlap with the NCATS Pharmaceutical Collection to predict the MOAs of the DSNP/TCM substances. Overall, we highlight four significant bioactivity profiles (measured by p-values) as examples of this prediction.
# To this end, we profiled both collections for potential CAR and/or PXR activity, employing a previously published 1536-well qHTS assay.
# PROTOCOL TABLE (as described by Inglese J, Shamu CE and Guy RK. 2007)
# SEQUENCE No. (e.g., 1, 2, 3, etc.); […] (e.g., Cells, Incubation, Reagent, etc.); VALUE; DESCRIPTION.
# 1; Cells; 4 uL; 1536-well white Greiner assay plate.
# 2; Incubation; 5 hours; 37C, 95% humidity, 5% CO2.
# 3; Compounds; 23 nL; Kalypsis pin tool (Wako USA) equipped with 1536-well pin head to transfer to the assay plates.
# 4; Reagent; 1 uL; 48 uM CITCO (final concentration).
# 5; Incubation; 24 hours; 37C, 5% CO2.
# 6; Detection Reagent 1; 1 uL; CellTiter-Fluor (Promega).
# 7; Incubation; 1 hour; 37C, 5% CO2.
# 8; Detector 1; Fluorescence intensity; ViewLux plate reader (excitation 405 nm, emission 540 nm).
# 9; Detection Reagent 2; 4 uL; ONE-Glo Luciferase reagent (Promega).
# 10; Incubation; 30 min; room temperature.
# 11; Detector 2; Luminescence intensity; ViewLux.
# NOTES (numbers refer to Sequence numbers above)
# 1. 4 uL of HepG2-CYP2B6-hCAR cells at 6.25 x 10^5 cells/mL (2,500 cells/well) were dispensed using a Multidrop Combi dispenser in tissue culture-treated 1536-well white assay plates (Greiner Bio-One) in the same culture media, without geneticin and blasticidin included.
# 2. Plates were incubated for 5 hours at 37C, 95% humidity, and 5% CO2 to allow for cell attachment.
# 3. Compounds (final concentrations of most substances ranged from 15.6 nM to 31.9 uM), positive control (for antagonist mode: PK11195 with a final concentration range 2.8 nM to 92 uM), and toxicity control tetraoctyl ammonium bromide (final concentration of 92 uM) were transferred (23 nL) via pintool (Wako Automation).
# 4. After compound transfer, plates were dispensed with 1 uL of the known hCAR agonist 6-(4-Chlorophenyl)imidazo[2,1-b][1,3]thiazole-5-carbaldehyde O-(3,4-dichlorobenzyl)oxime (CITCO, final concentration of 48 uM) in the antagonist mode using a BioRAPTR FRDTM.
# 6. 1 uL of CellTiter-Fluor (Promega, Madison, Wisconsin) was added using a BioRAPTR FRDTM.
# 8. Fluorescence intensity (Ex/Em = 405 nm/540 nm) is obtained using the ViewLux plate reader to determine cell viability.
# 9. 4 uL of ONE-Glo Luciferase reagent (Promega) was added to each well using the BioRAPTR FRDTM,
# 10. Luminescence intensity is read using the ViewLux detector.
row,Compound,Potency
1,CC(C)(O)[C@@H]1CC[C@](C)([C@@H]2[C@H](O)C[C@]3(C)C4C[C@@H](O[C@H]5O[C@@H](CO)[C@H](O)[C@@H](O)[C@@H]5O)C5C(C)(C)[C@H](O[C@H]6OC[C@H](O)[C@@H](O)[C@@H]6O)CC[C@]56CC46CC[C@@]23C)O1 (stereo not given in full),inactive
2,CC(=O)O[C@H]1[C@H](O[C@H]2CC[C@]34C[C@]35CC[C@]3(C)[C@@H]([C@@]6(C)CC[C@@H](C(C)(C)O)O6)[C@@H](O)C[C@@]3(C)[C@@H]5C[C@H](O[C@@H]3O[C@H](CO)[C@@H](O)[C@H](O)[C@H]3O)[C@H]4C2(C)C)OC[C@@H](O)[C@@H]1O,inactive
3,O[C@@H]1[C@@H](O)[C@H](OC/C=C/c2ccccc2)O[C@H](CO[C@@H]2OC[C@H](O)[C@H](O)[C@H]2O)[C@H]1O,inactive
4,COc1ccc2c(c1O)-c1c(OC)c(OC)cc3c1[C@H](C2)N(C)CC3,inactive
5,O=C(/C=C/c1ccc(O)c(O)c1)O[C@H]1[C@H](O)C[C@](O)(C(=O)O)C[C@H]1OC(=O)/C=C/c1ccc(O)c(O)c1,inactive
6,COc1cc(/C=C/c2ccccc2)oc(=O)c1,inactive
7,CCCCCCCCCCCCCCCCCCCCCC(=O)O,inactive
8,CCC(/C=C/[C@@H](C)[C@H]1CCC2C3CC=C4C[C@@H](O)CC[C@]4(C)C3CC[C@@]21C)C(C)C (stereo not given in full),inactive
9,O=C(/C=C/c1ccc(O)c2c1[C@H](C(=O)O)[C@@H](c1ccc(O)c(O)c1)O2)O[C@H](Cc1ccc(O)c(O)c1)C(=O)O,inactive
10,CCCCCCC/C=C/C(=O)CCc1ccc(O)c(OC)c1,inactive
11,OC[C@H]1O[C@@H](OC[C@H]2O[C@@H](OC/C=C/c3ccccc3)[C@H](O)[C@@H](O)[C@@H]2O)[C@@H](O)[C@@H]1O,inactive
12,CCCCCCCCC[C@@H](O)CC(=O)CCc1ccc(O)c(OC)c1,inactive
13,CCCCCCCC/C=C\CCCCCCCCCCCCCC(=O)O,inactive
14,O=c1c(O[C@@H]2O[C@H](CO)[C@H](O)[C@H](O)[C@H]2O)c(-c2ccc(O)c(O)c2)oc2cc(O)cc(O)c12,inactive
15,COc1cc(-c2oc3cc(O)cc(O)c3c(=O)c2O)ccc1O,inactive
16,C=C1CC[C@H](O)CC1=C/C=C1\CCC[C@]2(C)[C@@H]([C@H](C)/C=C/[C@H](C)C(C)C)CC[C@@H]12,inactive
17,C=C[C@](C)(O)CCC=C(C)C,inactive
18,C=C1CC/C=C(/C)CC[C@@H]2[C@@H]1CC2(C)C,inactive
19,C=C1C[C@@]23CC[C@H]4[C@](C)(CCC[C@]4(C)C(=O)O[C@@H]4O[C@H](CO)[C@@H](O)[C@H](O)[C@H]4O)[C@@H]2CC[C@]1(O[C@H]1O[C@@H](CO)[C@H](O)[C@@H](O)[C@@H]1O)C3,inactive
20,O=C(/C=C/c1ccc(O)c(O)c1)O[C@@H]1CC(O)(C(=O)O)C[C@@H](OC(=O)/C=C/c2ccc(O)c(O)c2)C1O (stereo not given in full),inactive

row,Compound,Potency
1,CC(=O)OC1CC2CCC1(C)C2(C)C (stereo not given),inactive
2,COc1cc2c(cc1O)CC1c3c(cc(O)c(OC)c3-2)CCN1C (stereo not given),inactive
3,C[C@@H]1OC(O[C@H]2[C@H](O)[C@@H](O)[C@H](OC[C@H]3O[C@@H](OC(=O)[C@]45CCC(C)(C)C[C@@H]4C4=CCC6[C@@]7(C)CC[C@H](OC8OC[C@H](O)[C@H](O)[C@H]8OC8O[C@@H](C)[C@H](O)[C@@H](O)[C@H]8O)[C@@](C)(CO)C7CC[C@@]6(C)[C@]4(C)CC5)[C@H](O)[C@@H](O)[C@@H]3O)O[C@@H]2CO)[C@H](O)[C@H](O)[C@H]1O (stereo not given in full),inactive
4,O=c1cc(-c2ccc(O)cc2)oc2cc(O[C@H]3OC(CO)C(O)C(O)C3O)cc(O)c12 (stereo not given in full),inactive
5,Cc1ncc(COP(=O)(O)O)c(C)c1O,inactive
6,O=Cc1ccccc1O,inactive
7,O=C(/C=C/c1ccc(O)c(O)c1)OC1[C@H](O)CC(O)(C(=O)O)C[C@@H]1O (stereo not given in full),inactive
8,CCCCCC/C=C\CCCCCCCC(=O)O,inactive
9,C=C[C@H]1CN2CCc3c([nH]c4ccccc34)[C@H]2C[C@@H]1/C(=C\OC)C(=O)OC,inactive
10,COc1ccc(-c2coc3cc(O[C@@H]4O[C@H](CO)[C@@H](O)[C@H](O)[C@H]4O)ccc3c2=O)cc1,inactive
11,CC/C=C\C/C=C\C/C=C\CCCCCCCC(=O)O,inactive
12,COC1=C[C@@]23CCN(C)[C@H](Cc4ccc(OC)c(O)c42)C3=CC1=O,inactive
13,COc1ccc2ccc(=O)oc2c1,inactive
14,C=C1CC[C@H](O)C/C1=C\C=C1/CCC[C@]2(C)[C@@H]([C@H](C)CC[C@H](C)C(C)C)CC[C@@H]12,inactive
15,CCCCCCCC/C=C/CCCCCCCCCC(=O)O,inactive
16,CC(C)=CCC/C(C)=C/C=C/C(C)=C/C=C/C(C)=C/C=C/C=C(C)/C=C/C=C(C)/C=C/C=C(\C)CCC=C(C)C,inactive
17,O=C(O)[C@H]1O[C@@H](Oc2c(-c3ccc(O)c(O)c3)oc3cc(O)cc(O)c3c2=O)[C@H](O)[C@@H](O)[C@@H]1O,inactive
18,O=C(O)CC(O)(C(=O)O)C(O)C(=O)O (stereo not given),inactive
19,Cc1ccc(C(C)C)cc1,inactive
20,O=C(O[C@@H]1Cc2c(O)cc(O)cc2O[C@@H]1c1ccc(O)c(O)c1)c1cc(O)c(O)c(O)c1,inactive
